# Data: PubChem BioAssay (NCI)
# About 83,000 compounds went through this panel and 20% of them were active in at least one assay; those are over-represented in the sample as a whole.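 Single-dose data. Exposure time 48 hours. Values below 10 considered active.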 Values without a mark were called inactive. The source made the active and inactive calls.
# Legend:
# Assay in all cases: NCI-60 one-dose screen, 48 h (100 = growth as untreated, 0 = no growth, -100 = all killed)
# SR leukemia = settings: 10 µM unless noted
# RPMI-8226 leukemia = settings: 10 µM unless noted
# OVCAR-8 ovarian = settings: 10 µM unless noted
# OVCAR-5 ovarian = settings: 10 µM unless noted
# OVCAR-4 ovarian = settings: 10 µM unless noted
# SK-OV-3 ovarian = settings: 10 µM unless noted
# IGROV1 ovarian = settings: 10 µM unless noted
# OVCAR-3 ovarian = settings: 10 µM unless noted
# HS 578T breast = settings: 10 µM
# T-47D breast = settings: 10 µM unless noted
# BT-549 breast = settings: 10 µM unless noted
# MDA-MB-435 melanoma = settings: 10 µM unless noted
# SW-620 colon = settings: 10 µM unless noted
# MCF7 breast = settings: 10 µM unless noted
# HCT-116 colon = settings: 10 µM unless noted
# HCC-2998 colon = settings: 10 µM unless noted
# KM12 colon = settings: 10 µM unless noted
# NCI/ADR-RES ovarian = settings: 10 µM unless noted
SMILES,growth (SR leukemia),growth (RPMI-8226 leukemia),growth (OVCAR-8 ovarian),growth (OVCAR-5 ovarian),growth (OVCAR-4 ovarian),growth (SK-OV-3 ovarian),growth (IGROV1 ovarian),growth (OVCAR-3 ovarian),growth (HS 578T breast),growth (T-47D breast),growth (BT-549 breast),growth (MDA-MB-435 melanoma),growth (SW-620 colon),growth (MCF7 breast),growth (HCT-116 colon),growth (HCC-2998 colon),growth (KM12 colon),growth (NCI/ADR-RES ovarian)
Cc1cc(NC(=O)C2c3ccccc3C(=O)N(CC(C)C)C2c2cccs2)no1 (configuration not stated),7.23% (active),3.73% (active),3.68% (active),31.5%,-8.84% (active),94.7%,16.2%,-53.6% (active),67.7%,23.9%,-4.46% (active),-43.8% (active),-57% (active),10.4%,0.136% (active),-45.5% (active),86.8%,–
Cc1cc(C)cc(Nc2cc(C)nc3nc(C(F)(F)F)nn23)c1,29.6%,40%,17.5%,63.3%,37.3%,47.8%,21.6%,8.97% (active),71.7%,29.5%,49%,36.9%,35.2%,-11.7% (active),19.2%,40.2%,25.7%,–
COc1cc(C(=O)/C=C/c2cn(-c3ccccc3)nc2-c2cccc(Nc3ccnc4cc(Cl)ccc34)c2)cc(OC)c1OC,3.48% (active),47.2%,78.5%,112%,127%,115%,93.2%,132%,102%,95.4%,93.3%,66.9%,99.1%,71.2%,68.1%,108%,93.5%,–
C#CC[C@@H]1C[C@]2(C)[C@H]3CC=C4[C@H]5[C@@H](C)[C@H](C)CC[C@]5(C(=O)NCCCN5CCN(CCCN)CC5)CC[C@@]4(C)[C@]3(C)CC[C@H]2C(C)(C)[C@H]1OC(C)=O,-5.62% (active),-52.1% (active),-58.3% (active),29.4%,-17.5% (active),115%,-60.5% (active),-73.7% (active),-25.3% (active),–,–,-74.2% (active),-51% (active),-75.8% (active),-83.9% (active),-34.1% (active),1.28% (active),61.7%
CCn1c(CN2CCN(Cc3ccccc3)CC2)nc2cc(NC(=O)c3cccs3)ccc21,-9.71% (active),-27.6% (active),-61.8% (active),4.74% (active),-51.2% (active),-95.1% (active),-83% (active),-94.5% (active),-25.3% (active),-62.5% (active),-30.9% (active),-89% (active),-82.8% (active),-88.1% (active),0.264% (active),-88.9% (active),-93.5% (active),–
CCOC(=O)c1ccc(NC(=O)NC2=NCCS2)cc1,17.6%,13.9%,27.1%,96.5%,70.6%,11.5%,21.5%,-53.7% (active),42.7%,35.8%,24.2%,48.3%,77.8%,–,93%,45%,15.5%,–
C=C1NC(=O)C(C(C)CC)NC(=O)C2CSCC(NC(=O)CCC(=O)O)C(=O)NC(Cc3ccccc3)C(=O)NC(C)C(=O)NC(CC(C)CC)C(=O)NC(C(=O)NC(Cc3ccccc3)C(=O)N3CCCC3C(=O)N2)C(C)OC(=O)C(CO)NC(=O)C(C(O)COC)N(C)C(=O)C(C(C)C)NC(=O)C(CC(C)CC)NC1=O (configuration not stated),12.5% [6 µM],25.3% [6 µM],12.9% [6 µM],44.9% [6 µM],55.6% [6 µM],39% [6 µM],30.9% [6 µM],12.4% [6 µM],–,60.2% [6 µM],7.87% [6 µM] (active),-34.8% [6 µM] (active),21.2% [6 µM],–,6.69% [6 µM] (active),12.3% [6 µM],2.09% [6 µM] (active),9.55% [6 µM] (active)
O=C(/C=C/c1cn(-c2ccccc2)nc1-c1cccc(Nc2ccnc3cc(Cl)ccc23)c1)c1ccc2c(c1)OCO2,8.67% (active),59.2%,91.9%,106%,143%,113%,96.8%,117%,105%,93.3%,100%,69.6%,95.9%,81.1%,–,102%,94.1%,–
CCN(CC)CCC(CNc1ccnc2cc(Cl)ccc12)c1ccc(O)cc1 (configuration not stated),47.5%,51.3%,92.2%,103%,91.4%,104%,78.1%,98.7%,–,114%,80.5%,60.7%,51.2%,113%,49.5%,88.9%,82%,99.8%
O=C(Oc1c(Cl)c(Cl)c(Cl)c(Cl)c1Cl)C1CCCN1C(=O)OCc1ccccc1 (configuration not stated),30.1%,6.32% (active),34.7%,94.9%,51%,46.4%,37.3%,79.1%,–,2.01% (active),54.9%,84.2%,22.2%,29.6%,15.9%,49.1%,23.6%,27.6%
CC(=O)N1N=C(c2ccc(C)cc2)CC1c1cn(-c2ccccc2)nc1-c1cccc(Nc2ccnc3cc(Cl)ccc23)c1 (configuration not stated),-4.15% (active),-11% (active),46.4%,133%,120%,114%,48.9%,84.7%,80.3%,23.4%,87.3%,13.8%,27.2%,24.8%,6.87% (active),–,72.5%,–
Cn1c(=O)c2[nH]c(Cc3ccc4c(c3)OCO4)nc2n(C)c1=O,120%,88.8%,105%,90.5%,88.2%,107%,106%,104%,–,99.8%,103%,107%,99.8%,–,–,109%,108%,107%
O=c1[nH]cnc2nc[nH]c12,48.8%,93.5%,76.9%,98.5%,94.5%,121%,109%,174%,–,111%,105%,93.5%,105%,–,98.1%,101%,196%,97.8%
CCCc1n(Cc2ccc3ccccc3n2)cc[n+]1Cc1ccc2ccccc2c1,-0.784% (active),-7.06% (active),10.8%,5.17% (active),5.87% (active),0.843% (active),3.66% (active),-4% (active),–,-2.95% (active),-3.95% (active),-6.36% (active),15%,2.91% (active),1.31% (active),12.5%,-4.46% (active),95.7%
C=CC[C@]1(O)CC[C@H]2[C@@H]3CCc4cc(O)ccc4[C@H]3CC[C@@]21C,38.4%,86.5%,94.9%,98.5%,94.3%,107%,109%,102%,–,82.5%,93.6%,38.9%,92%,116%,93%,99.8%,76.8%,87.5%
